In ChEMBL document CHEMBL1961873, “Compounds: GSK PKIS; Assays: Nanosyn kinase panel” (2012) one finds inhibition data, which are given here for 3 compounds.

Test [1] has as its target T1, Serine/threonine-protein kinase D2 (Homo sapiens) (UniProt Q9BZL6).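 Further: mean value of PRKD2 inhibition, from the GSK PKIS screening panel.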
T1 sequence (whole entry): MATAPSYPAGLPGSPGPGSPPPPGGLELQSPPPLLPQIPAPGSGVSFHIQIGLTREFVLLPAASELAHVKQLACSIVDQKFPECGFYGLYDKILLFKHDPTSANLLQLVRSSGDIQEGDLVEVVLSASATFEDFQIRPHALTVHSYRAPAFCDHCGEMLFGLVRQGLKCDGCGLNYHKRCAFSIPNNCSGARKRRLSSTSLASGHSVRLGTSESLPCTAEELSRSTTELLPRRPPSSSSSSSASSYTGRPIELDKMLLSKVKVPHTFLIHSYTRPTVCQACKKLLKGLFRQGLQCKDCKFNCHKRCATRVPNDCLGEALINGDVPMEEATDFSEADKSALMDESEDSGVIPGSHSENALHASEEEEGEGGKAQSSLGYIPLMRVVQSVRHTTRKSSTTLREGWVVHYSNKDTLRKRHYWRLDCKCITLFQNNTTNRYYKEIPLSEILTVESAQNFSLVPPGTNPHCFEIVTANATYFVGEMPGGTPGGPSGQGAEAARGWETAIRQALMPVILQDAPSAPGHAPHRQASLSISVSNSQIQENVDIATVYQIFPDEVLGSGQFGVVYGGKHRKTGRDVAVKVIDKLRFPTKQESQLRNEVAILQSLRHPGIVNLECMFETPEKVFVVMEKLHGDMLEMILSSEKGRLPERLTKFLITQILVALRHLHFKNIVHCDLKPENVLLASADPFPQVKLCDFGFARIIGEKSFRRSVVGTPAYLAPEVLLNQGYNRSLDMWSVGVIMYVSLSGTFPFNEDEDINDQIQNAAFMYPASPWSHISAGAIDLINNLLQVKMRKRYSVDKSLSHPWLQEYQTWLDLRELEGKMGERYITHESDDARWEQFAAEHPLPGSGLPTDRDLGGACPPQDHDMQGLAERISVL
The note with it: at 1 µM.

In test [2] the target is T2, Serine/threonine-protein kinase D3 (Homo sapiens) (UniProt O94806).
T2 sequence (whole entry): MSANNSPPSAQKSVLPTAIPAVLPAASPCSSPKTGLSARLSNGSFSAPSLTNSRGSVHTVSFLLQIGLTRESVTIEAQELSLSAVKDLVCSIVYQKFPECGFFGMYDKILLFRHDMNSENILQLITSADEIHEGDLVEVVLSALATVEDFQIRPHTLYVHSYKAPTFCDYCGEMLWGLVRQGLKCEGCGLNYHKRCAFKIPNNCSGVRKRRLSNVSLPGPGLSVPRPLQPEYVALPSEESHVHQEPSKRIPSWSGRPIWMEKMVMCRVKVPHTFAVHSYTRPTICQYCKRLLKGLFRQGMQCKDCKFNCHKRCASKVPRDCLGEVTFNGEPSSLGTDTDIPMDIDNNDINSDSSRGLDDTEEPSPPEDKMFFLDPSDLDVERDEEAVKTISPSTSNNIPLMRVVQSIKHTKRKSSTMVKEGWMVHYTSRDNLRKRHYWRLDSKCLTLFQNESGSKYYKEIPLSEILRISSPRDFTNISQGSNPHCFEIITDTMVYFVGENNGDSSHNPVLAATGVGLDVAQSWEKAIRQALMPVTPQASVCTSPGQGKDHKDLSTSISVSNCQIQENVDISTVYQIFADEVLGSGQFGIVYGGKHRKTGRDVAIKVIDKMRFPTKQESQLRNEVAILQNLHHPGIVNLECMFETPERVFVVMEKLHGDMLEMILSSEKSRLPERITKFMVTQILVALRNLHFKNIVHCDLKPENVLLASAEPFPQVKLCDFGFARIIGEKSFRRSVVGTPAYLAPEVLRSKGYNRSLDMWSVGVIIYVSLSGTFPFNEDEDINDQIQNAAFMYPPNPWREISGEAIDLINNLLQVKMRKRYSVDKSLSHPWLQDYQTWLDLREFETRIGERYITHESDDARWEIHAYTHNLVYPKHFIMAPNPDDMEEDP
Conditions: at 0.1 µM.

The target of test [3] is T2, Serine/threonine-protein kinase D3 (Homo sapiens). The note with it: at 1 µM.
The target of test [4] is T3, cGMP-dependent protein kinase 1 (Homo sapiens) (UniProt Q13976).
T3 sequence (whole entry): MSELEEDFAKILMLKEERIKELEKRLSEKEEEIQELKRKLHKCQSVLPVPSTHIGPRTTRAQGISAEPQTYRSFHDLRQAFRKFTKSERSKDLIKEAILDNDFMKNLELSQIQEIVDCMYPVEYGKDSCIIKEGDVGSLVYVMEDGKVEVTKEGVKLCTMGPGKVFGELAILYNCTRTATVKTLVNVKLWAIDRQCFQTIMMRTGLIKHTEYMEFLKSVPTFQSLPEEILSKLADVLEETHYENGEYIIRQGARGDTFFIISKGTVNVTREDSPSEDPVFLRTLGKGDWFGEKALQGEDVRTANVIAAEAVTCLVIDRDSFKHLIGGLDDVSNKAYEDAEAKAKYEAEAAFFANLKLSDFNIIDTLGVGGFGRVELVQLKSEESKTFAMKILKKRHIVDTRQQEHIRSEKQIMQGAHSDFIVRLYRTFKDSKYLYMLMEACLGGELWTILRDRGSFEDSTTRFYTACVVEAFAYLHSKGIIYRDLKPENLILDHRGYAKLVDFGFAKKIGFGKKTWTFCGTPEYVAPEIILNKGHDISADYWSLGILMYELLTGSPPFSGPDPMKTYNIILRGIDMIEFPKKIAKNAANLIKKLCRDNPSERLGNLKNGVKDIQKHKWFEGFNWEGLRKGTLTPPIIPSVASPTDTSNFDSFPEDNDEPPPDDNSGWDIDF
The note with it: at 0.1 µM.

Test [5] concerns the target T3, cGMP-dependent protein kinase 1 (Homo sapiens). Conditions: at 1 µM.
The target in test [6] is T4, cGMP-dependent protein kinase 2 (Homo sapiens) (UniProt Q13237).
T4 sequence (whole entry): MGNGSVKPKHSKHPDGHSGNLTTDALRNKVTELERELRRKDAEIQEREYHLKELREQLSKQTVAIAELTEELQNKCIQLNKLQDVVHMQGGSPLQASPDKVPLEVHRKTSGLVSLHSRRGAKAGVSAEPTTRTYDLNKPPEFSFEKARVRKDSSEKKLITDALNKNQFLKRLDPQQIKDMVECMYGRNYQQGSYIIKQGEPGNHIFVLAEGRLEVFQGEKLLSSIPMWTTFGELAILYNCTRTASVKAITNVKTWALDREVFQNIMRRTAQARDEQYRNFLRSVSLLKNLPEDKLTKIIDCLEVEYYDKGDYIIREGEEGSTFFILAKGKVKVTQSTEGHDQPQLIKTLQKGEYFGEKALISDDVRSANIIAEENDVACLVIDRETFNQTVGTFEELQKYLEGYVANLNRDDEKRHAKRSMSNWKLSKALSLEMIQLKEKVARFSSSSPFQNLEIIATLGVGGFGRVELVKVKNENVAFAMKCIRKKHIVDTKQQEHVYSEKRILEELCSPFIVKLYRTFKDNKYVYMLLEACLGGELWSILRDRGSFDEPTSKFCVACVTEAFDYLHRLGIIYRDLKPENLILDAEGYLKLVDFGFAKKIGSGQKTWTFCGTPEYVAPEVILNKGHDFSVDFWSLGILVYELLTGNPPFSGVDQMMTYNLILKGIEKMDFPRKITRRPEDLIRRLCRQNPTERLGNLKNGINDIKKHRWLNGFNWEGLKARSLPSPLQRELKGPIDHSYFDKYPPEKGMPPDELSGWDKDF
Conditions: at 0.1 µM.

Test [7] has as its target T4, cGMP-dependent protein kinase 2 (Homo sapiens). The note with it: at 1 µM.
Test [8] concerns the target T5, cAMP-dependent protein kinase catalytic subunit PRKX (Homo sapiens) (UniProt P51817).
T5 sequence (whole entry): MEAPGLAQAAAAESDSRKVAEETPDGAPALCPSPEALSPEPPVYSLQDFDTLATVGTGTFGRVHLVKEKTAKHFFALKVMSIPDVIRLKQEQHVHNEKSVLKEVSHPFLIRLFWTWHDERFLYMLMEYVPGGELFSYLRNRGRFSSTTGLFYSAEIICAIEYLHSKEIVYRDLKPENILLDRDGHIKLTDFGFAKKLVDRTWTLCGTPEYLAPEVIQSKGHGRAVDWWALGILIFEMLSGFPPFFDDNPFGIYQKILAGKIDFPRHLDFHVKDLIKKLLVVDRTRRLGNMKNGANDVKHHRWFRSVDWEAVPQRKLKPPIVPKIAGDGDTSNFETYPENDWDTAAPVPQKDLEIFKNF
The note with it: at 0.1 µM.

Test [9] concerns the target T5, cAMP-dependent protein kinase catalytic subunit PRKX (Homo sapiens). The note with it: at 1 µM.
Test [10] addresses Rho-associated protein kinase 1 (Homo sapiens) (UniProt Q13464). Conditions: at 0.1 µM.
Test [11] has the same target. Conditions: at 1 µM.
For test [12], the target named is Rho-associated protein kinase 2 (Homo sapiens) (UniProt O75116). Conditions: at 0.1 µM.
Sequence of Rho-associated protein kinase 2 (Homo sapiens) (O75116 whole entry, looked up): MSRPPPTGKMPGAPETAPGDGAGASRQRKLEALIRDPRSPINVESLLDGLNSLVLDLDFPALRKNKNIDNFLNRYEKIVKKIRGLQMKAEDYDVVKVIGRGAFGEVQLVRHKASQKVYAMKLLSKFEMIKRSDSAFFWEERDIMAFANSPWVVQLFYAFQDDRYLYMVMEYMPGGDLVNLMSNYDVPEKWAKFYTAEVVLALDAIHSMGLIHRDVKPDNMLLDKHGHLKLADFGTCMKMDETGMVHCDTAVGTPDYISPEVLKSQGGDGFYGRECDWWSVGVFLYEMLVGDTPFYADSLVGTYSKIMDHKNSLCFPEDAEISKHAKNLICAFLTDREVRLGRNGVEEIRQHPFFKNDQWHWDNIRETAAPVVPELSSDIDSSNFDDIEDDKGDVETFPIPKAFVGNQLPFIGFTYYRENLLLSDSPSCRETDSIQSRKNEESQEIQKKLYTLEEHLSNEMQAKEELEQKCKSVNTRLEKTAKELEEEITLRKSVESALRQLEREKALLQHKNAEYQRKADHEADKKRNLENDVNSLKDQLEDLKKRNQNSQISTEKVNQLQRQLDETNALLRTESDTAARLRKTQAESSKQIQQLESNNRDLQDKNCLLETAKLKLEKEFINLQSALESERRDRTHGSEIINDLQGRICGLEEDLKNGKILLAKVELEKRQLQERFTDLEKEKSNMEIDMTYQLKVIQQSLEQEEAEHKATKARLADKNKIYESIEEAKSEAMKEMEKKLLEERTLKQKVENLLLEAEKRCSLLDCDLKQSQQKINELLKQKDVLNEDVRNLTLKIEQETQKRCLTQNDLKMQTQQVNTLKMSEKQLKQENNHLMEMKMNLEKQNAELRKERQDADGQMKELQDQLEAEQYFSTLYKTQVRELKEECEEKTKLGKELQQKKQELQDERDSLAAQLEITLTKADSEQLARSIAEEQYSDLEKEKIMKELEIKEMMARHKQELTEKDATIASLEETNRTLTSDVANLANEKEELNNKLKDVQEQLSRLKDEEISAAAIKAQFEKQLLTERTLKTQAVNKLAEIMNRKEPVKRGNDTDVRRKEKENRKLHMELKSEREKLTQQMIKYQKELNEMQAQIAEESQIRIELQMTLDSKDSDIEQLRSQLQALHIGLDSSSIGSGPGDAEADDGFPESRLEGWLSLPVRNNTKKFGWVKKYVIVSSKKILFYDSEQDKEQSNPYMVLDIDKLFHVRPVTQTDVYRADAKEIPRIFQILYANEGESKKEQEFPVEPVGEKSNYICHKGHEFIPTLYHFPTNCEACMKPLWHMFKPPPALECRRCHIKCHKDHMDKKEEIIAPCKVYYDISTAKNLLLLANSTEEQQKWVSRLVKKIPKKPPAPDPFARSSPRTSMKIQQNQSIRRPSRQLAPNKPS
The target is the same in test [13]. The note with it: at 1 µM.
The target of test [14] is Ribosomal protein S6 kinase alpha-1 (Homo sapiens) (UniProt Q15418). Conditions: at 0.1 µM.
Sequence of Ribosomal protein S6 kinase alpha-1 (Homo sapiens) (Q15418 whole entry): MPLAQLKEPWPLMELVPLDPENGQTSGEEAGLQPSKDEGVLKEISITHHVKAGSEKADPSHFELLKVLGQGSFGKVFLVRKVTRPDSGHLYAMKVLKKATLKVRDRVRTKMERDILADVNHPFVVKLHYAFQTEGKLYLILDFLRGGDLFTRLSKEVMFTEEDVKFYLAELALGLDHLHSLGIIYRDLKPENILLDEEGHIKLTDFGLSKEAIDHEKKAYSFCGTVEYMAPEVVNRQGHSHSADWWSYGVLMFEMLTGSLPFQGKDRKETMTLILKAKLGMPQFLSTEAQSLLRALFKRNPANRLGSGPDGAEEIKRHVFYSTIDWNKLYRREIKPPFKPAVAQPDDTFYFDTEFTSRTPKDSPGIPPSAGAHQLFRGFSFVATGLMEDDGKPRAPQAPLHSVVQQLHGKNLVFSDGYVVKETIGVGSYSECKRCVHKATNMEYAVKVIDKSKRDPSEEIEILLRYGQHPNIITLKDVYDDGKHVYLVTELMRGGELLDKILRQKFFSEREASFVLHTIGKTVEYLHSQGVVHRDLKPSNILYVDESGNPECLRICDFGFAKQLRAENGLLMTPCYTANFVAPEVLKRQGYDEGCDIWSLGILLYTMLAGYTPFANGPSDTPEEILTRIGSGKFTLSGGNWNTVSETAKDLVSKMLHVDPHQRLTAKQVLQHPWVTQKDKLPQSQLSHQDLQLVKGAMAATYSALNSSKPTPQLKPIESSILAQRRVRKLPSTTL
The target is the same in test [15]. Conditions: at 1 µM.
The target of test [16] is Ribosomal protein S6 kinase alpha-3 (Homo sapiens) (UniProt P51812). The note with it: at 0.1 µM.
Sequence of Ribosomal protein S6 kinase alpha-3 (Homo sapiens) (P51812 whole entry): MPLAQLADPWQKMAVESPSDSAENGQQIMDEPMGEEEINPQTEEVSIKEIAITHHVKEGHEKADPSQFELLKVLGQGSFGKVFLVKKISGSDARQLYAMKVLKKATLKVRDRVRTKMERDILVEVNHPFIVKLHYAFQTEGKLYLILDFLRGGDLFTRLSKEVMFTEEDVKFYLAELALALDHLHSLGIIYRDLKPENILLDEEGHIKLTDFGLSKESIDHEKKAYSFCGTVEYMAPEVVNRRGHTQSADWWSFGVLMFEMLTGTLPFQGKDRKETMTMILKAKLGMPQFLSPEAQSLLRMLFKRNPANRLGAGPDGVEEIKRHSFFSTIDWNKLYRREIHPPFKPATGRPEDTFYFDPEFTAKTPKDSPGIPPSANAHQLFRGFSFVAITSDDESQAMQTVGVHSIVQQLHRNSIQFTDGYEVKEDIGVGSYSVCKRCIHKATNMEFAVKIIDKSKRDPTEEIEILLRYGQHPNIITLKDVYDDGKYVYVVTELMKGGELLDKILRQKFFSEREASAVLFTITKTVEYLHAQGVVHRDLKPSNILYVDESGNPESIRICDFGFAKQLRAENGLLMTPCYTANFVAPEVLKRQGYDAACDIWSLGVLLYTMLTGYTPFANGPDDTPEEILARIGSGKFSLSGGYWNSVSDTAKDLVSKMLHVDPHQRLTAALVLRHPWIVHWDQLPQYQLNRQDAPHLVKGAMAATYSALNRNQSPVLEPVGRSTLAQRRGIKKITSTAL
Test [17] shares this target. Conditions: at 1 µM.
For test [18], the target named is Ribosomal protein S6 kinase alpha-2 (Homo sapiens) (UniProt Q15349). The note with it: at 0.1 µM.
The target is the same in test [19]. The note with it: at 1 µM.
Test [20] concerns the target Ribosomal protein S6 kinase alpha-6 (Homo sapiens) (UniProt Q9UK32). Conditions: at 0.1 µM.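 Further: reported value is the mean inhibition of RSK4, from the GSK PKIS kinase inhibitor screen.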

Sequence of Ribosomal protein S6 kinase alpha-6 (Homo sapiens) (Q9UK32 whole entry): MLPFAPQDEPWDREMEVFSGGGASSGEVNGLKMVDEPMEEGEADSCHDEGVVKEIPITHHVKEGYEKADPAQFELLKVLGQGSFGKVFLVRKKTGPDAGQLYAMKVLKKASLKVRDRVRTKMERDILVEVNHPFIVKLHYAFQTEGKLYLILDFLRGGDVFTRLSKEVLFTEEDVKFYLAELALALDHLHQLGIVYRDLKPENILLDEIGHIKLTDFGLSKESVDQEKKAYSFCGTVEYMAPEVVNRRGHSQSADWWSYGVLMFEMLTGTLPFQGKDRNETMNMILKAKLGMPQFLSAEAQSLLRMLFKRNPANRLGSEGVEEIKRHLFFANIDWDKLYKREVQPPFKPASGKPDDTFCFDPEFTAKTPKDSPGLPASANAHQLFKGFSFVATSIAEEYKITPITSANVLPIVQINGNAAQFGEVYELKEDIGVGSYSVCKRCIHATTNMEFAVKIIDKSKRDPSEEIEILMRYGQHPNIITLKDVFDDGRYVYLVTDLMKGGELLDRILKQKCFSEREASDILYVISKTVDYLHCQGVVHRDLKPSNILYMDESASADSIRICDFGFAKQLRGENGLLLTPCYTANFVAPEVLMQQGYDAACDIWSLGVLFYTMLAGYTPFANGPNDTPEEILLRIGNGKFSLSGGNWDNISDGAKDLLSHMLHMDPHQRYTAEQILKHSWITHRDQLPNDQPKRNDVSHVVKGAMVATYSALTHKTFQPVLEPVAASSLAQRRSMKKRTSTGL
Sequence of Rho-associated protein kinase 1 (Homo sapiens) (Q13464 2-1354 limits assumed): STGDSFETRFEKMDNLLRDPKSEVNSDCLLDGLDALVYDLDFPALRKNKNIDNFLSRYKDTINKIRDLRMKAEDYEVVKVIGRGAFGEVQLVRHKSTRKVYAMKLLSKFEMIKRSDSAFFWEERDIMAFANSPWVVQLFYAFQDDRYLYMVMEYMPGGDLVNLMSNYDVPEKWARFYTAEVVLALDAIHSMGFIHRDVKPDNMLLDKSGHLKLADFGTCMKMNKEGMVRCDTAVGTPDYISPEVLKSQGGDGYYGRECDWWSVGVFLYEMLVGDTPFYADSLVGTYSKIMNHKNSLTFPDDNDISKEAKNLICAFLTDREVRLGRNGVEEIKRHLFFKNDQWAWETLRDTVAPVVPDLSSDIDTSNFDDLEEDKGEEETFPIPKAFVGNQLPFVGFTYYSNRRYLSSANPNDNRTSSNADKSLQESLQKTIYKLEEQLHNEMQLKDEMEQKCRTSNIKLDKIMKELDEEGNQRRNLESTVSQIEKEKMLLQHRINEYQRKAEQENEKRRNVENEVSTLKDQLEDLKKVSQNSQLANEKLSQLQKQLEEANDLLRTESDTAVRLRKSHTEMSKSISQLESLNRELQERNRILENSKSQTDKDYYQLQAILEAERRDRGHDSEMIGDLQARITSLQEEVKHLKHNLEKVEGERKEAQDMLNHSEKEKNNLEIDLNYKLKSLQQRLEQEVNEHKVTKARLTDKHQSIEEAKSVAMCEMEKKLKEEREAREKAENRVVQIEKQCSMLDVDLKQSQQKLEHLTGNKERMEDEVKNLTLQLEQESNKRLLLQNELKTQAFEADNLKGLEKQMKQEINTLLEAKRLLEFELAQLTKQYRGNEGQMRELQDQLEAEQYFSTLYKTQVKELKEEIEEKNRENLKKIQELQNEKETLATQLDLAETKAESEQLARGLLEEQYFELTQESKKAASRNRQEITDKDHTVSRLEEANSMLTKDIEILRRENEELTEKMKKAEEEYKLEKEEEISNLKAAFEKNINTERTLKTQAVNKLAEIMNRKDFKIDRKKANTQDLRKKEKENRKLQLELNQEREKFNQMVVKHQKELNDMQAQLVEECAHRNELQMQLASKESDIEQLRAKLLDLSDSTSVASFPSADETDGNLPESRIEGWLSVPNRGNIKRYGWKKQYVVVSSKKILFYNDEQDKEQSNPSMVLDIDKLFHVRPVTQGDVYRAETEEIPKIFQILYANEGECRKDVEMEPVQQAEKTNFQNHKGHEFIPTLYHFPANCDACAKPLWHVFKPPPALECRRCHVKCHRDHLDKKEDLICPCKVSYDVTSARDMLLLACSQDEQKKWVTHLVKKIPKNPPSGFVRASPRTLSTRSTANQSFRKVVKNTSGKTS

Regarding `CCn1c(-c2nonc2N)nc2c(C#CC(C)(C)O)nc(OC[C@@H](N)c3ccccc3)cc21`, the inhibition in test [1] is 8.54%; in test [2], -0.8%; in test [3], 8.35%; in [4], 17.7%; in test [5], 63.5%; in test [6], 35.9%. Also, the inhibition in test [7] turned out to be 73.3%; in test [8] it was 78.2%; in test [9], 79.3%; in [10], 5.46%; in test [11], 37%; in test [12], 7.79%. Also, the inhibition in test [13] is 45.9%; in [14], 2.16%; in test [15], 21.4%; in [16], 3.04%; in [17] it was 26.8%; in test [18] it was 0.98%. Also, the inhibition worked out at 12.9% in test [19] and 2.62% in test [20].
On to `COc1cc2ncn(-c3cc(OCc4ccccc4Cl)c(C(N)=O)s3)c2cc1OC`, for which the inhibition stood at 1.64% in test [1]; 0.33% in test [2]; 0.33% in test [3]; 1.08% in test [4]; 3.55% in test [5]; 0.53% in test [6]. For the same compound, the inhibition in [7] is 1.84%; in test [8], -0.05%; in [9], -3.1%; in test [10], -0.3%; in test [11] it was 0.6%; in test [12], -0.16%. In addition, the inhibition turned out to be 2.11% in test [13]; 0.91% in test [14]; 3.5% in [15]; 0.95% in test [16]; 7.69% in [17]; 1.46% in [18]. Besides, the inhibition is 8.47% in test [19] and 2.26% in test [20].
Regarding `Cc1cc(O)cc(C)c1/C=C/c1cncc(-c2nn[nH]n2)c1`, the inhibition in test [1] came to 4.1%; in [2] it was 2.66%; in [3], 4.77%; in [4] it was 2.15%; in test [5] it was 4.8%; in test [6], 2.47%. Also, the inhibition in test [7] is 3.8%; in test [8], 1.59%; in test [9], 1.75%; in [10], 1.38%; in test [11] it was 1.86%; in test [12], 2.66%. Besides, the inhibition was determined as 2.33% in [13]; 2.97% in test [14]; 1% in [15]; 1.94% in [16]; 1.24% in [17]; 3.53% in test [18]. Besides, the inhibition in [19] came to 3.85%; in test [20], 2.1%.

As usually defined, the inhibition is the change of the read-out against control, counted positive when it falls.
